Measured values: PubChem BioAssay AID624116 (National Center for Advancing Translational Sciences (NCATS), 2012)
Inconclusive results are not listed. Active and inactive are the calls of the source. Calls follow the shape of the dose curve; as a rule, active = well fitted activation curve with a large enough effect; inconclusive = small, poorly fitted or top-dose-only effect; inactive = no such curve, though single readings can be large or run the other way.

Test: qHTS Assay for Rab9 Promoter Activators: Hit Validation Using Renilla Luciferase Read-Out for Rab9; as to activation, negative = inhibition: % of control where 0% means no effect
Settings: Huh7 Rab9 promoter Renilla luciferase reporter, 24 h; series mostly up to 76.9 µM; activation, negative = inhibition: at the top concentration
Summary of the method: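 Huh7 cells stably carrying promoter-luciferase reporter, exposed to compound for 24 h at 37 deg C. Luminescence read 10 min after adding luciferase detection reagent at room temperature.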
Potency is read from the fitted curve at half-maximal effect.

activation, negative = inhibition, inactive:
COCCNC(=O)C1CCC(CNS(=O)(=O)c2ccc(F)cc2)CC1 (configuration not stated) -3.79%, O=C(CCN1C(=O)c2ccccc2C1=O)Nc1ccc(-c2nc3ccccc3s2)cc1 -38%, COc1ccc(/C=C\C(=O)c2c(O)ccc3c(C)cc(=O)oc23)cc1OC -55.5%, CC(C)CC(=O)N1CCN(c2ccc(NC(=O)c3ccco3)cc2)CC1 13.3%, Cc1csc(NC(=O)CSc2nnc(-c3ccncc3)o2)n1 -4.81%, Cc1ccc(C(=O)c2cn[nH]c2-c2ccccc2O)cc1 -8.56%, COc1ccc(-c2nnc(SCC(=O)/C(C#N)=C(\C)N)o2)cc1 -3.43%, CCOc1ccc(CNC(=O)C2CCCN(S(C)(=O)=O)C2)cc1OC (configuration not stated) -1.74%, O=C(CCNC(=O)c1ccc(Br)o1)NCc1ccc(Cl)cc1 -1.43%, O=[N+]([O-])c1cnccc1Nc1ccc(F)cc1 -17.4%, Cc1ccc(C)c(Nc2cc(C)nc3ncnn23)c1 -1.68%, CC1CCCN(S(=O)(=O)c2ccc(C(=O)Nc3nnc(-c4ccncc4)o3)cc2)C1 (configuration not stated) -50.3%, CC1(C)CC(=O)c2c(O)c(-c3ccccc3)c(=O)n(-c3ccccc3)c2C1 0.198%, Cc1nnc2n(c1=O)N=C(c1ccc(Cl)cc1)CS2 1.19%, CCOCC(=O)Nc1c(C(=O)Nc2ccc3c(c2)OCCO3)oc2ccccc12 -30.9%, CCCCn1c(CCNC(=O)c2cccs2)nc2ccccc21 -4.02%, COc1ccc(-c2csc(Nc3ncccn3)n2)cc1C 5.13%, CCN(CC)S(=O)(=O)c1ccc(NCc2ccccn2)nc1 1.11%, CNC(=O)Cn1nc(C)c2ccccc2c1=O -0.365%, O=C(CSc1nnc(-c2ccccc2)o1)Nc1ccccc1F -12.2%, COc1ccc2oc(=O)c(C(=O)NC(C)c3ccccc3)cc2c1 (configuration not stated) 6.37%, CC(C)(C)C(=O)N/C(N)=N/c1nc2ccccc2o1 -60.7%, O=C(CCS(=O)(=O)c1ccccc1)Nc1ccc(-c2nc3ccccc3s2)cc1 4.91%, O=C(N/N=C/c1ccc(-c2ccc(Br)cc2)o1)c1ccc2c(c1)OCO2 -4.86%, COc1ccc(NC(=O)Nc2ccc(Cc3ccncc3)cc2)cc1OC -56.6%, COc1ccccc1CNC(=O)COc1ccc(C)cc1 3.47%, Cc1ccccc1NC(=O)Cc1nc(COC(=O)CC(C)c2ccccc2)cs1 (configuration not stated) -7.63%, O=C(C[N+]1(CC#Cc2ccccc2)CCCCC1)c1ccccc1 2.41%, CCOC(=O)c1ccc(-c2nnc(-c3ccc(Cl)cc3Cl)o2)cc1 -1.8%, Cc1ccc(N=Cc2sc(O)c3ccccc23)c(C)c1 -9.75%, NCCOc1ccccc1-c1ccccc1 2.31%, FC(F)(F)c1ccc(Nc2nnnc3ccccc23)cc1 -66.4%, Cc1ccc(N(O)C(=O)NCCCCNC(=O)N(O)c2ccc(C)cc2)cc1 1.97%, Cc1ccc(S(=O)(=O)N2CCN(c3cnn(C)c(=O)c3Cl)CC2)cc1 -1.64%, O=C(NCCSCc1c(F)cccc1Cl)c1ccc(CN2CCOCC2)cc1 -41.4%, C=CCOC(=O)N1CCN(c2cccc(C(F)(F)F)c2)CC1 -9.5%

Potency, active:
COc1ccc(C(c2nnnn2CCc2ccccc2)N2CCN(C3CCCC3)CC2)cc1 (configuration not stated) 13 µM
